# Results filed as inconclusive are left out. Entries that show only a call come without a potency. Unmarked numbers belong to inactive results. Calls of active or inactive are those of the source. Unless noted, calls come from the whole dose curve; as a rule, active = well fitted curve in the direction sought with a large enough effect in the repeat runs; inconclusive = weak or mixed curves; inactive = no such curve, though single readings can be large; an effect the other way counts as inactive or inconclusive.
# Columns and labels:
# [1] = qHTS assay to identify small molecule agonists of the RXR signaling pathway - cell viability counter screen (AID 1159529); note: series mostly up to about 77 µM; nearly all actives have a fitted effect of over 50% in size
# Outline: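 Cell viability is measured by CellTiter-Glo luminescence, 30 min at room temperature, in wells already read for beta-lactamase. Engineered HEK 293T cells (RXR-alpha-UAS-bla) are dosed 16 hr at 37 C. Tetraoctyl ammonium bromide serves as positive control.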
# [2] = qHTS assay to identify small molecule antagonists of the retinoid acid receptor (RAR) signaling pathway - cell viability counter screen (AID 1159551); note: nearly all actives have a fitted effect of over 35% in size
# Outline: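 Cytotoxicity counter screen in C3RL4 cells: 6 h compound exposure with 1 uM retinol (final), viability from cellular ATP by luminescence.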
# [3] = qHTS assay to identify small molecule antagonists of the retinoic acid receptor (RAR) signaling pathway (AID 1159552; note: nearly all actives have a fitted effect of over 50% in size)
# Outline: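 Quantitative HTS in C3RL4 RARE-luciferase reporter cells. Compounds were added with 1 uM (final) retinol; luminescence was read after 6 hr.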
# [4] = qHTS assay to identify small molecule agonists of the retinoic acid receptor (RAR) signaling pathway (AID 1159553); note: potency is the fitted concentration of half-maximal effect
# Outline: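 Agonist activity was scored in C3RL4 cells bearing a retinoic acid response element luciferase construct. Cells were treated with compounds for 6 hr at 37 C, and luciferase signal was measured as luminescence.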
# [5] = qHTS assay to identify small molecule antagonists of the estrogen related receptor (ERR) signaling pathway from Tox21 library - cell viability counter screen (AID 1224834); note: nearly all actives have a fitted effect of over 30% in size
# Outline: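 Cytotoxicity of test substances is gauged in the same ERR cells used for the antagonist screen, after 17.5 h of compound treatment at 37 C, by CellTiter-Fluor fluorescence measured after 30 min.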
# [6] = biological target: Luciferin 4-monooxygenase (Photinus pyralis) (UniProt P08659); test: qHTS assay to identify small molecule inhibitors of firefly luciferase (AID 1224835); note: nearly all actives have a fitted effect of over 25% in size; note: potency is the fitted concentration of half-maximal effect
# Chain of Luciferin 4-monooxygenase (Photinus pyralis) (P08659 whole entry, looked up): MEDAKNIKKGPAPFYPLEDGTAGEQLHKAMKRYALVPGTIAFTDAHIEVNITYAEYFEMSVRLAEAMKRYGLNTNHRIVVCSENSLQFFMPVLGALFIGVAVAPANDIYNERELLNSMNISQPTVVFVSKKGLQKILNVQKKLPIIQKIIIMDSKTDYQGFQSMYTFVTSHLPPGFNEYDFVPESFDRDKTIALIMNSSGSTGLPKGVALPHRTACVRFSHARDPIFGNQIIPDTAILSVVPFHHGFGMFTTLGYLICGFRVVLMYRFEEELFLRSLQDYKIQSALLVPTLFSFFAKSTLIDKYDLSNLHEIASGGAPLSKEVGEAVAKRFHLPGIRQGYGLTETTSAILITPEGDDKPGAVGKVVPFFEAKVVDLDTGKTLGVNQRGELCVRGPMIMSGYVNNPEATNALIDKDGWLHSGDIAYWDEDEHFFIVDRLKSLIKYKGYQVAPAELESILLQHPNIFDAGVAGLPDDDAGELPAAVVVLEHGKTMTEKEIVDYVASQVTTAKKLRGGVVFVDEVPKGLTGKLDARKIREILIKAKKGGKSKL
# Outline: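 Quantitative HTS format; KM concentrations of both substrates. Purified P. pyralis FLuc activity quantified from luminescence images.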
# [7] = qHTS assay to identify small molecule agonists of the constitutive androstane receptor (CAR) signaling pathway - cell viability counter screen (AID 1224836); note: series mostly up to about 92 µM; nearly all actives have a fitted effect of over 45% in size
# Outline: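 Counter screen multiplexed with the CAR reporter readout: HepG2 cells co-transfected with hCAR and the CYP2B6-2.2kb construct receive a 15-concentration compound series and 0.75 uM PK11195 (final), then CellTiter-Fluor fluorescence is read after 23 h.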
# [8] = qHTS assay to identify small molecule antagonists of the constitutive androstane receptor (CAR) signaling pathway - cell viability counter screen (AID 1224837); note: series mostly up to about 92 µM; nearly all actives have a fitted effect of over 45% in size
# Outline: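 Multiplexed cytotoxicity read-out for the CAR antagonist screen: double-stable HepG2-CYP2B6-hCAR cells co-treated with 50 nM CITCO (final) and compound over 15 concentrations, incubated 23 hr, then assessed by CellTiter-Fluor fluorescence.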
# [9] = biological target: Nuclear receptor subfamily 1 group I member 3 (Homo sapiens) (UniProt Q14994); test: qHTS assay to identify small molecule antagonists of the constitutive androstane receptor (CAR) signaling pathway (AID 1224838); note: nearly all actives have a fitted effect of over 40% in size
# Chain of Nuclear receptor subfamily 1 group I member 3 (Homo sapiens) (Q14994 whole entry, looked up): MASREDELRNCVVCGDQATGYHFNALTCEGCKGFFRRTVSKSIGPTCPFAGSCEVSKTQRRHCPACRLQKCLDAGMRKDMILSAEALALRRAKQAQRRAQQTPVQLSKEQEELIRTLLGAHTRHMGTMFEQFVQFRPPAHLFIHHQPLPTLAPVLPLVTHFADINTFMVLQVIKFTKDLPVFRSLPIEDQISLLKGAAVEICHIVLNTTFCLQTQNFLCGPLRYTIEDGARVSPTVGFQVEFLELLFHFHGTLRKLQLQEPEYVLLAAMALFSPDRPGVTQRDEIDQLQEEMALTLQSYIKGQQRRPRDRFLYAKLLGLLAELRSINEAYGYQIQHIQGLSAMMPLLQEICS
# Outline: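 Compounds were titrated across 15 concentrations onto HepG2 cells double-stably expressing hCAR and a CYP2B6-2.2kb reporter, together with 50 nM CITCO (final). After 24 h at 37 C, luciferase activity was measured by luminescence.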
# [10] = biological target: Nuclear receptor subfamily 1 group I member 3 (Homo sapiens) (UniProt Q14994); test: qHTS assay to identify small molecule agonists of the constitutive androstane receptor (CAR) signaling pathway (AID 1224839); note: nearly all actives have a fitted effect of over 15% in size; note: potency is the fitted concentration of half-maximal effect
# Outline: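 A 15-concentration quantitative screen uses HepG2 cells co-transfected stably with human CAR and CYP2B6-2.2kb reporter. Treatment lasts 24 h with 0.75 uM PK11195 final present; ONE-Glo luminescence is the signal.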
# [11] = qHTS assay to identify small molecule antagonists of the estrogen related receptor signaling pathway with the pleiotropic PPARgamma coactivator (PGC) from Tox21 10K library - cell viability counter screen (AID 1224840; active = well fitted cell-killing curve with a large enough effect in the repeat runs, not every such curve was filed as active; note: nearly all actives have a fitted effect of over 40% in size)
# Outline: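 Step one, plate 2,000 PGC/ERR cells per well; step two, incubate 6 h at 37 C/5% CO2; step three, pin-transfer compounds; step four, incubate 17.5 h; step five, add CellTiter-Fluor and read fluorescence after 30 min.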
# [12] = biological target: Retinoic acid receptor RXR-alpha (Homo sapiens) (UniProt P19793); test: qHTS assay to identify small molecule agonists of the RXR signaling pathway (AID 1159527; calls by dose curve; note: nearly all actives have a fitted effect of over 35% in size)
# Chain of Retinoic acid receptor RXR-alpha (Homo sapiens) (P19793 whole entry, looked up): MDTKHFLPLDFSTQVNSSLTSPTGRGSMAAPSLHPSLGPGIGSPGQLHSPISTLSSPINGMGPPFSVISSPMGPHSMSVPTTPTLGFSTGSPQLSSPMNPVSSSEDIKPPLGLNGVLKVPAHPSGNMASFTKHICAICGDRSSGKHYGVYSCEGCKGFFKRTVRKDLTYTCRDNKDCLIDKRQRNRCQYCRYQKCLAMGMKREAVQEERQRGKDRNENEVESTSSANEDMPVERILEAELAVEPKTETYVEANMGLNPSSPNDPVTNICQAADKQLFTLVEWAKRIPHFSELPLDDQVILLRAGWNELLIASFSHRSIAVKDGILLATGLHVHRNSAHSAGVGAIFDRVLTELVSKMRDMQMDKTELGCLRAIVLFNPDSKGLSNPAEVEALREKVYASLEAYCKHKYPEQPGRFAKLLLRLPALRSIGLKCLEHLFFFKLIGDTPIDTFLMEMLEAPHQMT
# Outline: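 qHTS of the Tox21 10K library in GeneBLAzer RXR-alpha HEK 293T cells carrying a beta-lactamase reporter […]; 16 hr treatment, 9-cis retinoic acid as agonist control, FRET read-out.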
# [13] = qHTS assay to identify small molecule antagonists of the estrogen related receptor signaling pathway with the pleiotropic PPARgamma coactivator (PGC) from Tox21 10K library (AID 1224841; call rule not given here; note: series mostly up to about 92 µM; actives are mostly falling curves and most rising ones were filed inactive; nearly all actives have a fitted effect of over 50% in size)
# Outline: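 Antagonism in this quantitative HTS is taken from loss of luciferase signal in PGC/ERR cells. Cells (2,000/well) are treated with compounds in DMSO after a 6 h settling period and read by One-Glo luminescence after 18 h.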
# [14] = qHTS assay to identify small molecule agonists of the estrogen related receptor signaling pathway with the pleiotropic PPARgamma coactivator (PGC) from Tox21 10K library (AID 1224842); note: nearly all actives have a fitted effect of over 15% in size
# Outline: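 PGC/ERR reporter cells (NTP line) were seeded 2,000 per well, rested 6 h at 37 C/5% CO2, then pin-dosed with compounds in DMSO for 18 h at 37 C; luciferase read by One-Glo luminescence after 30 min at room temperature.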
Compound,Potency [1],outcome [2],outcome [3],Potency [4],Potency [5],Potency [6],Potency [7],Potency [8],Potency [9],Potency [10],Potency [11],outcome [12],Potency [13],Potency [14]
CCOc1ccccc1O,inactive,inactive,inactive,inactive,inactive,inactive,inactive,inactive,inactive,inactive,inactive,,,
CCCCCCCCCCCCCCCCN,inactive,inactive,inactive,inactive,inactive,inactive,inactive,inactive,inactive,inactive,inactive,inactive,,
CCc1ccc2c(c1)C(=O)c1ccccc1C2=O,inactive,inactive,inactive,1.72 µM (active),inactive,5.03 µM (active),inactive,inactive,inactive,27.3 µM (active),inactive,,,
CC(CN=Cc1ccccc1O)N=Cc1ccccc1O (stereo not given),inactive,inactive,inactive,inactive,inactive,inactive,inactive,inactive,inactive,inactive,inactive,,,
O=C1OC(=O)C2CC=CCC12 (stereo not given),inactive,inactive,inactive,inactive,inactive,inactive,inactive,inactive,inactive,inactive,inactive,,,
CC(C(=O)O)c1ccc(/C=C2\CCCCC2=O)cc1 (stereo not given),inactive,inactive,inactive,15 µM (active),inactive,30.9 µM (active),inactive,inactive,inactive,26.6 µM (active),inactive,,,
O=C1C=CCCC1,inactive,inactive,inactive,inactive,inactive,inactive,inactive,inactive,inactive,inactive,inactive,,,
O=C(NC1CCN(CCc2c[nH]c3ccccc23)CC1)c1ccccc1,inactive,inactive,inactive,inactive,inactive,inactive,inactive,inactive,inactive,inactive,inactive,inactive,,
CCc1ccc(C(=O)C(C)CN2CCCCC2)cc1 (stereo not given),inactive,inactive,inactive,inactive,inactive,inactive,inactive,inactive,inactive,inactive,inactive,,,
C=CC(=O)OCCCCCCCCCC,inactive,,inactive,inactive,inactive,inactive,inactive,inactive,inactive,,inactive,inactive,inactive,inactive
Cc1cc(C)c(C)c(O)c1,inactive,inactive,inactive,inactive,inactive,inactive,inactive,inactive,inactive,inactive,inactive,inactive,inactive,inactive
O=C(c1ccco1)N1CCNCC1,inactive,inactive,inactive,inactive,inactive,inactive,inactive,inactive,inactive,inactive,inactive,inactive,,inactive
CC1(C)CC(O)CC(C)(C)N1[O],inactive,inactive,inactive,inactive,inactive,inactive,inactive,inactive,inactive,inactive,inactive,,,
CC(C)NC(=O)c1ccccc1N,inactive,inactive,inactive,inactive,inactive,inactive,inactive,inactive,inactive,inactive,inactive,,,
COC(=O)c1cc(Cl)ccc1[N+](=O)[O-],inactive,inactive,inactive,inactive,inactive,inactive,inactive,inactive,inactive,inactive,inactive,,,
CC(COc1ccccc1)NC(C)C(O)c1ccc(O)cc1 (stereo not given),inactive,inactive,inactive,inactive,inactive,inactive,inactive,inactive,inactive,inactive,inactive,inactive,,inactive
CCCCCCCCCCCCCCCCC(=O)O,inactive,inactive,inactive,inactive,inactive,inactive,inactive,inactive,inactive,inactive,inactive,inactive,,
CCC(=O)O[C@@H]1C[C@H]2CC[C@]1(C)C2(C)C,inactive,inactive,inactive,inactive,inactive,inactive,inactive,inactive,inactive,inactive,inactive,inactive,,inactive
CCCCCCCCOCCCN,inactive,inactive,inactive,inactive,inactive,inactive,inactive,inactive,inactive,inactive,inactive,inactive,,
CCCC1CCCC(=O)O1 (stereo not given),inactive,inactive,inactive,inactive,inactive,inactive,inactive,inactive,inactive,inactive,inactive,,,
[O-][n+]1ccc(Cl)cc1,inactive,inactive,inactive,inactive,inactive,inactive,inactive,inactive,inactive,inactive,inactive,,,

# From PubChem BioAssay (Tox21)
